This excerpt belongs to a sample that is enriched for hits.
ST2 inh = IL1RL1 inhibition. AlphaLISA ST2-Fc/biotin-IL-33 interaction, 1 h. inhibition, % for hits at 17 µM. 2.3% of 78,000 active; in the data active = inhibition above about 30%
Target sequence (Q01638 whole entry, looked up): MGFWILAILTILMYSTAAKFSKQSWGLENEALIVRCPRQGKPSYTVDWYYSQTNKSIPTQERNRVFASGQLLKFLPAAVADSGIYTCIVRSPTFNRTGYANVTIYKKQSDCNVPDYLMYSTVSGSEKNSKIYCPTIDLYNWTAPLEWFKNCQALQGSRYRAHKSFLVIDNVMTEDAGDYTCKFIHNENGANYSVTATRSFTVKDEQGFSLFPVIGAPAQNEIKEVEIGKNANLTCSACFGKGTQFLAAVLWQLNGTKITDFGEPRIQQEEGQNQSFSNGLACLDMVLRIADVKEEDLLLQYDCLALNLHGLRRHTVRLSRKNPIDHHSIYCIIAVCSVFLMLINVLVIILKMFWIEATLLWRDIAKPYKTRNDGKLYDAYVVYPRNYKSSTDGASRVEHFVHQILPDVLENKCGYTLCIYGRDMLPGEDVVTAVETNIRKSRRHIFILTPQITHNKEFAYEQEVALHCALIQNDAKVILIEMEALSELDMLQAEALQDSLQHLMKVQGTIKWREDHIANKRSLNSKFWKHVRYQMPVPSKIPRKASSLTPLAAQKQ
A number is an active result.

`Cc1cccc(-c2nc(S(=O)(=O)c3ccccc3)c(N3CCOCC3)o2)c1` gave ST2 inh inactive.
`CC1=C(C(=O)OCCc2ccccc2)C(c2ccc(Cl)c(Cl)c2)CC(=O)N1` (stereo not given) gave ST2 inh inactive.
Screening N#Cc1nc(-c2ccc(F)cc2)oc1N1CCOCC1 returned ST2 inh inactive.
For CN1CCCN(Cc2cc(Br)cs2)CC1 the results were ST2 inh inactive.
For COc1ccccc1/C=C/C1=NC(=C\c2cc(Br)cs2)/C(=O)O1 the results were ST2 inh inactive.
`O=C(c1ccc(NCc2ccncc2)cc1)N1CCCC2(CCNC2)C1` (stereo not given) gave ST2 inh inactive.
For CC1C(=O)C(C)C(c2ccccc2O)NC1c1ccccc1O (stereo not given) the results were ST2 inh inactive.
Screening O=C(CN1CCCC1)N1CCCc2c1c(=O)oc1ccc(O)cc21 returned ST2 inh inactive.
`CNc1ncc(CN(C)C(=O)c2ccc3cccc(F)c3n2)cn1` gave ST2 inh inactive.
O=C(CSc1nnc(-c2ccc(Cl)cc2)n1Cc1ccccc1)N1CCCC1 was read as ST2 inh inactive.
Screening COc1cc(C2C(C#N)=C(N)OC3=C2C(=O)CC(c2ccccc2)C3)cc(OC)c1OC (stereo not given) returned ST2 inh inactive.
Nc1ccc(Nc2ccccc2)c(Cl)c1 was read as ST2 inh 44%.
CCn1c(-c2ccc(S(=O)(=O)N3CCCCC3)cc2)csc1=Nc1ccccc1OC was read as ST2 inh 61.0%.
For Cc1ccccc1-c1nc2cc(NC(=O)CC(C)C)ccc2o1 the results were ST2 inh inactive.
For Cc1nc(SCc2ccc(Cl)cc2)nc2ccccc12 the results were ST2 inh inactive.
`NC(=O)c1cc2cc(Br)ccc2oc1=Nc1ccccc1` gave ST2 inh 33.0%.
For CCN(CC)C(=O)[C@@H]1C[C@H](N)CN1C(=O)/C=C/c1ccccc1 the results were ST2 inh inactive.
Screening CCCNC(=O)c1ccc2c(c1)N(Cc1ccc(C)cc1)CCS2 returned ST2 inh inactive.
Screening Clc1ccccc1Nc1cccc2nccnc12 returned ST2 inh 39.0%.
O=C1c2ccc(Br)cc2C(=O)N1c1ccccc1O was read as ST2 inh inactive.
Screening O=C(c1cc(-c2ccccc2)on1)N1CCC2(CC1)C(=O)Nc1ccccc12 returned ST2 inh inactive.
For CC1CCN(c2nc3c(c(=O)n(C)c(=O)n3C)n2Cc2c(F)cccc2Cl)CC1 the results were ST2 inh inactive.
COc1ccccc1N1CCN(C(=O)c2cc(OC)c(OC)c(OC)c2)CC1 was read as ST2 inh inactive.
For N#Cc1ccccc1Cn1c(=O)n(-c2cc(F)ccc2F)c(=O)c2sccc21 the results were ST2 inh inactive.
`Nc1c(S(=O)(=O)O)cc(Nc2ccc(Nc3nc(Cl)nc(Nc4ccc(S(=O)(=O)O)cc4)n3)c(S(=O)(=O)O)c2)c2c1C(=O)c1ccccc1C2=O` gave ST2 inh 81%.
Screening COc1ccc2[nH]c3c(c2c1)CCn1c-3nc2sc3c(c2c1=N)CCCC3 returned ST2 inh 34%.
Cc1ccccc1NC(=O)c1ccco1 was read as ST2 inh inactive.
`CC(=O)c1ccc(NC(=O)O[C@@H]2CO[C@H]3[C@@H]2OC[C@@H]3NC(=S)Nc2cccc(C#N)c2)cc1` gave ST2 inh inactive.
`O=C(CN1C(=O)/C(=C\c2ccc(Cl)cc2)Sc2ccccc21)NCc1ccccn1` gave ST2 inh 42%.
For Cc1noc2ncnc(NCc3cccnc3N(C)C3CCCCC3)c12 the results were ST2 inh inactive.
`CC(C)C1NC(=O)CNC(=O)C2CCCN2C(=O)C(Cc2c[nH]c3ccccc23)NC(=O)CNC(=O)C(C(O)c2ccc(O)cc2)NC(=O)CNC1=O` (stereo not given) gave ST2 inh inactive.
Cc1cc(C)nc(CCNc2nncc(-c3ccccc3C)n2)n1 was read as ST2 inh inactive.
For COc1cc(C=Nc2c(C)n(C)n(-c3ccccc3)c2=O)c([N+](=O)[O-])cc1OC the results were ST2 inh inactive.
CC1CN(C(=O)c2cccc(F)c2)C(C)CN1C(=O)c1cccc(F)c1 (stereo not given) was read as ST2 inh 85%.
Screening CCOc1ccc(NC(=O)Cc2ccc(OC)cc2)cc1 returned ST2 inh inactive.
Screening O=C(Nn1cnnc1)c1ccccc1Cl returned ST2 inh 56.0%.
Screening Cc1ccc(C2CC(c3ccccc3Cl)n3ncnc3N2)cc1 (stereo not given) returned ST2 inh inactive.
O=C(O)CSCC(=O)N1C[C@@H]2C[C@H](C1)c1ccc(NS(=O)(=O)Cc3ccccc3)c(=O)n1C2 was read as ST2 inh inactive.
O=C1C(=Cc2ccc(-c3ccc([N+](=O)[O-])cc3Cl)o2)C(=O)c2ccccc21 was read as ST2 inh inactive.
O=C1c2ccccc2-c2n[nH]c3cccc1c23 was read as ST2 inh inactive.
Screening O=C(c1c[nH]c2ccc(F)cc2c1=O)N1CCOC(C(F)(F)F)C1 (stereo not given) returned ST2 inh inactive.
`CC(C)=CC(=O)N1CCC2(CC1)CNC(=O)C2` gave ST2 inh inactive.
`COc1ccc2c(=O)c(-c3ccccc3)c(C)oc2c1C` gave ST2 inh inactive.
`COc1cccc(NC(=O)c2ccc(=O)n(Cc3ccccc3C)c2)c1` gave ST2 inh inactive.
Screening O=c1cc(-c2ccccc2)c2ccc(O)cc2o1 returned ST2 inh inactive.
`O=C(Nc1ccc(F)cc1)c1ccc(Cl)cc1` gave ST2 inh inactive.
`O=C1c2ccccc2-c2ccc(Br)cc21` gave ST2 inh 32%.
`COc1ccc(-c2nc(N3CCC(C)CC3)nc3n[nH]c(N)c23)cc1` gave ST2 inh inactive.
`Cc1c(N=Cc2cc([N+](=O)[O-])c(Cl)cc2Cl)c(=O)n(-c2ccccc2)n1C` gave ST2 inh inactive.
Screening CCN(CC)c1ccc(CN2CCN(C)CC2)cc1 returned ST2 inh 56%.
`CSc1sc(SC)c(C(=O)O)c1C(=O)O` gave ST2 inh inactive.
Screening Cc1ccc(C(=O)N(c2ccc(F)cc2)C2C=CS(=O)(=O)C2)cc1 (stereo not given) returned ST2 inh inactive.
For CC(C)(C)NC(=O)C1CCCN1S(=O)(=O)c1cccc2nsnc12 (stereo not given) the results were ST2 inh inactive.
Screening Fc1ccccc1OCCCOc1ccccc1F returned ST2 inh inactive.
COc1ccc(CN(C)Cc2ccccc2)cc1 was read as ST2 inh inactive.
`CCc1ccc(S(=O)(=O)N=C2C=C(Nc3ccccc3)C(=O)c3ccccc32)cc1` gave ST2 inh 79%.
`Fc1ccccc1OCCN1CCNCC1` gave ST2 inh inactive.
`CSc1cccc(NC(=O)C2COc3ccccc3O2)c1` (stereo not given) gave ST2 inh inactive.
`CCCCOC(=O)C1=C(C)Nc2ncnn2C1c1ccc(C)cc1` (stereo not given) gave ST2 inh inactive.
For N#Cc1c(N)nc2c(c1-c1ccccc1Cl)CCCCC2 the results were ST2 inh inactive.
For CCOc1ccccc1N(C)C(=O)c1c[nH]c(=O)c2ccccc12 the results were ST2 inh inactive.
COCCNC(=O)CN1C(=O)/C(=C\c2ccc(Cl)cc2)Sc2ccccc21 was read as ST2 inh inactive.
For O=C(Nc1ccc(F)cc1)N1C[C@@H]2C[C@H](C1)c1ccc(NS(=O)(=O)c3cccs3)c(=O)n1C2 the results were ST2 inh inactive.

Source: PubChem (Paczesny and Yang Labs, IUPUI and University of Michigan)
